According to the supplement of paper PMC11732987, “Enantioselective OTUD7B fragment discovery through chemoproteomics screening and high-throughput optimisation” (Communications Chemistry, 2025):

How the values were obtained:
Assay in all cases: log2 ratio of Biotin-Ahx-Ub-VS probe labelling (fragment/DMSO); higher = less target engagement (more negative = stronger competition), active = hit call of the paper (q ≤ 0.05, log2 ratio ≤ -1)
Conditions in all cases: compound concentration: 200 uM; treatment time: 3 h
[1] = target: USP34 (UniProt Q70CQ2)
How it was run: (§1)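 HEK293T lysate, 495 µg per sample in Tris/CHAPS/IGEPAL buffer with protease inhibitors, was treated in triplicate with fragment at 200 µM or vehicle for 3 h and then with Biotin-Ahx-Ub-VS at 0.5 µM final for 1 h. Labelled DUBs were NeutrAvidin-enriched, digested with LysC and trypsin, and run by diaPASEF LC-MS/MS. Spectronaut label-free quantities were global-median-normalised, and values are average log2 fragment/vehicle ratios by unpaired t-test on proteins with ≥2 unique peptides.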

[2] = target: T1, USP36 (UniProt Q9P275)
T1 sequence (whole entry): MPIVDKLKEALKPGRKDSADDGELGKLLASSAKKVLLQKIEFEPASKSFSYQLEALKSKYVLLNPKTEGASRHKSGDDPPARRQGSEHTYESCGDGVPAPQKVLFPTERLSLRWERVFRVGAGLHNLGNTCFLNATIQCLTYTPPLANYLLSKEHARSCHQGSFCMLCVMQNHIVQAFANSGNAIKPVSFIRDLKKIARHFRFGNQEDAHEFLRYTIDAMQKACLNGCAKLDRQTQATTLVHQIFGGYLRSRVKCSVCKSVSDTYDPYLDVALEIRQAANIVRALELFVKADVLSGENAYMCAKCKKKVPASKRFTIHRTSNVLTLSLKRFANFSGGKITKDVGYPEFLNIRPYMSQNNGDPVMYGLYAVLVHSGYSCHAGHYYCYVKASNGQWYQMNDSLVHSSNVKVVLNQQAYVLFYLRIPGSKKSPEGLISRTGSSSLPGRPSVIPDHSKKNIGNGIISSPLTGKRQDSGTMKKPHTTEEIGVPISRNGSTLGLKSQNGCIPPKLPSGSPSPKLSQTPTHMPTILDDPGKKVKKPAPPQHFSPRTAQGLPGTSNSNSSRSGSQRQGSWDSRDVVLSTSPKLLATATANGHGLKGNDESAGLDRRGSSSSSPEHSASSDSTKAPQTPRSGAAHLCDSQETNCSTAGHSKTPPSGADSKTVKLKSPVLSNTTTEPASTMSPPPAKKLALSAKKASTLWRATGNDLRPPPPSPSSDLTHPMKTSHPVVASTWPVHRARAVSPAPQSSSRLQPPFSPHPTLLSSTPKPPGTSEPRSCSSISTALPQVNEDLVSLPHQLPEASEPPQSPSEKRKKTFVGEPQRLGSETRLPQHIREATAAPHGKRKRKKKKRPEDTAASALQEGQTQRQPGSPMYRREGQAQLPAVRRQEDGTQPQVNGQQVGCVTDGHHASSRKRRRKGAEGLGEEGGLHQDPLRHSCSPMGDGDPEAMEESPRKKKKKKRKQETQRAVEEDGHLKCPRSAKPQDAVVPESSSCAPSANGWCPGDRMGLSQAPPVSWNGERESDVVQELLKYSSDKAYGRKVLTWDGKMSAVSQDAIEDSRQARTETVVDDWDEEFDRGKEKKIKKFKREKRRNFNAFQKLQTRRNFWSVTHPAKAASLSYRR
How it was run: as §1

[3] = target: T2, USP38 (UniProt Q8NB14)
T2 sequence (whole entry): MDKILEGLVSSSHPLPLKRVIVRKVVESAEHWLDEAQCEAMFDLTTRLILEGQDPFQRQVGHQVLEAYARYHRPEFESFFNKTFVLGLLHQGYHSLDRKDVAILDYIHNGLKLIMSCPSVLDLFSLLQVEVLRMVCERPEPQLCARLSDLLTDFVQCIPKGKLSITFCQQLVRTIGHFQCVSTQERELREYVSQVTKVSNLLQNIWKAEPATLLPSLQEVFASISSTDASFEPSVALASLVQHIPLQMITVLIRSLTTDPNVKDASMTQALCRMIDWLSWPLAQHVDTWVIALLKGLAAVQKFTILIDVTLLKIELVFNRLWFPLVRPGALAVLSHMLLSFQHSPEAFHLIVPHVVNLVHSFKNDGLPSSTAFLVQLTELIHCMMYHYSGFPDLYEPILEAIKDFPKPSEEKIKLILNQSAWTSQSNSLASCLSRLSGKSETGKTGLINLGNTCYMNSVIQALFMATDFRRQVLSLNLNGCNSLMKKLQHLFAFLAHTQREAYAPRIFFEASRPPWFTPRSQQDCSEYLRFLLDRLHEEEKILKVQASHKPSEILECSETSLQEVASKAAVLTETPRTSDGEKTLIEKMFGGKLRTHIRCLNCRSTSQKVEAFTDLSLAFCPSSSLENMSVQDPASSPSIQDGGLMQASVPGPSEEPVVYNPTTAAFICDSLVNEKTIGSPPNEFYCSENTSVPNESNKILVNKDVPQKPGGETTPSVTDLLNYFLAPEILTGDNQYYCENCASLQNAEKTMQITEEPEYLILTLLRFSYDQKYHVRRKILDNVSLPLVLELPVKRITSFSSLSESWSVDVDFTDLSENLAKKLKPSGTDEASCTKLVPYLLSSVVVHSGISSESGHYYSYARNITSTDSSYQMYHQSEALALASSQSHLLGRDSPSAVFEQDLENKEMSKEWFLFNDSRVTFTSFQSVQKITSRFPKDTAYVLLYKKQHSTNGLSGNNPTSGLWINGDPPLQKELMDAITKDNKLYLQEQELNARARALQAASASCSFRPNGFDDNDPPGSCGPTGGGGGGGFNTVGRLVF
How it was run: as §1

[4] = target: T3, USP39 (UniProt Q53GS9)
T3 sequence (whole entry): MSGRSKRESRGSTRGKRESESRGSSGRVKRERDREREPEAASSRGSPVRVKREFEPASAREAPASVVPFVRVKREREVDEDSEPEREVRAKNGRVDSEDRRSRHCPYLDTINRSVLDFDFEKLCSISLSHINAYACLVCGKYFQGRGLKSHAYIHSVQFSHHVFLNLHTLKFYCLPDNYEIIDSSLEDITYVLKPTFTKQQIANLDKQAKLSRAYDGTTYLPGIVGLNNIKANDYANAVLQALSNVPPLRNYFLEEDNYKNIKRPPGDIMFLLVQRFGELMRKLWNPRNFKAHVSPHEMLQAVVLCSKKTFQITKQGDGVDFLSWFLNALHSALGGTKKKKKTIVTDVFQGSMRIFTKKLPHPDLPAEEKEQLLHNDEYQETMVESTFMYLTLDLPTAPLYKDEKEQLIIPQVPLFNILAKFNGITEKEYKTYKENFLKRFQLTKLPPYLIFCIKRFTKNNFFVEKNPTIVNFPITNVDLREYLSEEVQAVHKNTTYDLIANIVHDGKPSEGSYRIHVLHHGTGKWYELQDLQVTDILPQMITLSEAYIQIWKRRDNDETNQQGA
How it was run: as §1

[5] = target: T4, USP4 (UniProt Q13107)
T4 sequence (whole entry): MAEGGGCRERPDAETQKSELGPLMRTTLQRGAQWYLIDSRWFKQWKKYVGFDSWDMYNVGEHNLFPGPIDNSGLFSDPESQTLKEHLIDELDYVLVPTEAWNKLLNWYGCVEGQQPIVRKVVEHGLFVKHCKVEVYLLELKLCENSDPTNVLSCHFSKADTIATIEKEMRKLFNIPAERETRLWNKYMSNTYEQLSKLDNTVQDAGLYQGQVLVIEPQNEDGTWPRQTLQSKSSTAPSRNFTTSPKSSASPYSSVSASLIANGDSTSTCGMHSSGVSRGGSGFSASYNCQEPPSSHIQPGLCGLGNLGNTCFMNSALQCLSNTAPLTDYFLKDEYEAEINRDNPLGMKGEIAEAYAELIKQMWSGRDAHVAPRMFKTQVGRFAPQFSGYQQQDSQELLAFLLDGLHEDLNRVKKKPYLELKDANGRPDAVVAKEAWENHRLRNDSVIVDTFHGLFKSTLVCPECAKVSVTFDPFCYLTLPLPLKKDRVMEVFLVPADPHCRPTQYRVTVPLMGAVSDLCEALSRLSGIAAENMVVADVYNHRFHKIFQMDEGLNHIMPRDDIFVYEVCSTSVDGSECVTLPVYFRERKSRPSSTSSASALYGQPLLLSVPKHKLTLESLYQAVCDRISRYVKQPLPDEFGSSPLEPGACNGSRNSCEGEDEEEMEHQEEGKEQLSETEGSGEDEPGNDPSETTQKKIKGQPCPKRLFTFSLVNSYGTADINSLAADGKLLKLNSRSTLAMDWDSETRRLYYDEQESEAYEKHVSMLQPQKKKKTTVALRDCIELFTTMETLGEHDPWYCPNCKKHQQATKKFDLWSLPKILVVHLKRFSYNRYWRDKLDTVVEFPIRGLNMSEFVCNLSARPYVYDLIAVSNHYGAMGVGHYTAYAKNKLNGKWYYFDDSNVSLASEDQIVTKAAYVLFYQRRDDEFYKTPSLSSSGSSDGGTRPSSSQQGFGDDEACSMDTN
How it was run: as §1

Measured: log2 ratio of Biotin-Ahx-Ub-VS probe labelling

Chain of USP34 (Q70CQ2 whole entry, the tested form may be a part): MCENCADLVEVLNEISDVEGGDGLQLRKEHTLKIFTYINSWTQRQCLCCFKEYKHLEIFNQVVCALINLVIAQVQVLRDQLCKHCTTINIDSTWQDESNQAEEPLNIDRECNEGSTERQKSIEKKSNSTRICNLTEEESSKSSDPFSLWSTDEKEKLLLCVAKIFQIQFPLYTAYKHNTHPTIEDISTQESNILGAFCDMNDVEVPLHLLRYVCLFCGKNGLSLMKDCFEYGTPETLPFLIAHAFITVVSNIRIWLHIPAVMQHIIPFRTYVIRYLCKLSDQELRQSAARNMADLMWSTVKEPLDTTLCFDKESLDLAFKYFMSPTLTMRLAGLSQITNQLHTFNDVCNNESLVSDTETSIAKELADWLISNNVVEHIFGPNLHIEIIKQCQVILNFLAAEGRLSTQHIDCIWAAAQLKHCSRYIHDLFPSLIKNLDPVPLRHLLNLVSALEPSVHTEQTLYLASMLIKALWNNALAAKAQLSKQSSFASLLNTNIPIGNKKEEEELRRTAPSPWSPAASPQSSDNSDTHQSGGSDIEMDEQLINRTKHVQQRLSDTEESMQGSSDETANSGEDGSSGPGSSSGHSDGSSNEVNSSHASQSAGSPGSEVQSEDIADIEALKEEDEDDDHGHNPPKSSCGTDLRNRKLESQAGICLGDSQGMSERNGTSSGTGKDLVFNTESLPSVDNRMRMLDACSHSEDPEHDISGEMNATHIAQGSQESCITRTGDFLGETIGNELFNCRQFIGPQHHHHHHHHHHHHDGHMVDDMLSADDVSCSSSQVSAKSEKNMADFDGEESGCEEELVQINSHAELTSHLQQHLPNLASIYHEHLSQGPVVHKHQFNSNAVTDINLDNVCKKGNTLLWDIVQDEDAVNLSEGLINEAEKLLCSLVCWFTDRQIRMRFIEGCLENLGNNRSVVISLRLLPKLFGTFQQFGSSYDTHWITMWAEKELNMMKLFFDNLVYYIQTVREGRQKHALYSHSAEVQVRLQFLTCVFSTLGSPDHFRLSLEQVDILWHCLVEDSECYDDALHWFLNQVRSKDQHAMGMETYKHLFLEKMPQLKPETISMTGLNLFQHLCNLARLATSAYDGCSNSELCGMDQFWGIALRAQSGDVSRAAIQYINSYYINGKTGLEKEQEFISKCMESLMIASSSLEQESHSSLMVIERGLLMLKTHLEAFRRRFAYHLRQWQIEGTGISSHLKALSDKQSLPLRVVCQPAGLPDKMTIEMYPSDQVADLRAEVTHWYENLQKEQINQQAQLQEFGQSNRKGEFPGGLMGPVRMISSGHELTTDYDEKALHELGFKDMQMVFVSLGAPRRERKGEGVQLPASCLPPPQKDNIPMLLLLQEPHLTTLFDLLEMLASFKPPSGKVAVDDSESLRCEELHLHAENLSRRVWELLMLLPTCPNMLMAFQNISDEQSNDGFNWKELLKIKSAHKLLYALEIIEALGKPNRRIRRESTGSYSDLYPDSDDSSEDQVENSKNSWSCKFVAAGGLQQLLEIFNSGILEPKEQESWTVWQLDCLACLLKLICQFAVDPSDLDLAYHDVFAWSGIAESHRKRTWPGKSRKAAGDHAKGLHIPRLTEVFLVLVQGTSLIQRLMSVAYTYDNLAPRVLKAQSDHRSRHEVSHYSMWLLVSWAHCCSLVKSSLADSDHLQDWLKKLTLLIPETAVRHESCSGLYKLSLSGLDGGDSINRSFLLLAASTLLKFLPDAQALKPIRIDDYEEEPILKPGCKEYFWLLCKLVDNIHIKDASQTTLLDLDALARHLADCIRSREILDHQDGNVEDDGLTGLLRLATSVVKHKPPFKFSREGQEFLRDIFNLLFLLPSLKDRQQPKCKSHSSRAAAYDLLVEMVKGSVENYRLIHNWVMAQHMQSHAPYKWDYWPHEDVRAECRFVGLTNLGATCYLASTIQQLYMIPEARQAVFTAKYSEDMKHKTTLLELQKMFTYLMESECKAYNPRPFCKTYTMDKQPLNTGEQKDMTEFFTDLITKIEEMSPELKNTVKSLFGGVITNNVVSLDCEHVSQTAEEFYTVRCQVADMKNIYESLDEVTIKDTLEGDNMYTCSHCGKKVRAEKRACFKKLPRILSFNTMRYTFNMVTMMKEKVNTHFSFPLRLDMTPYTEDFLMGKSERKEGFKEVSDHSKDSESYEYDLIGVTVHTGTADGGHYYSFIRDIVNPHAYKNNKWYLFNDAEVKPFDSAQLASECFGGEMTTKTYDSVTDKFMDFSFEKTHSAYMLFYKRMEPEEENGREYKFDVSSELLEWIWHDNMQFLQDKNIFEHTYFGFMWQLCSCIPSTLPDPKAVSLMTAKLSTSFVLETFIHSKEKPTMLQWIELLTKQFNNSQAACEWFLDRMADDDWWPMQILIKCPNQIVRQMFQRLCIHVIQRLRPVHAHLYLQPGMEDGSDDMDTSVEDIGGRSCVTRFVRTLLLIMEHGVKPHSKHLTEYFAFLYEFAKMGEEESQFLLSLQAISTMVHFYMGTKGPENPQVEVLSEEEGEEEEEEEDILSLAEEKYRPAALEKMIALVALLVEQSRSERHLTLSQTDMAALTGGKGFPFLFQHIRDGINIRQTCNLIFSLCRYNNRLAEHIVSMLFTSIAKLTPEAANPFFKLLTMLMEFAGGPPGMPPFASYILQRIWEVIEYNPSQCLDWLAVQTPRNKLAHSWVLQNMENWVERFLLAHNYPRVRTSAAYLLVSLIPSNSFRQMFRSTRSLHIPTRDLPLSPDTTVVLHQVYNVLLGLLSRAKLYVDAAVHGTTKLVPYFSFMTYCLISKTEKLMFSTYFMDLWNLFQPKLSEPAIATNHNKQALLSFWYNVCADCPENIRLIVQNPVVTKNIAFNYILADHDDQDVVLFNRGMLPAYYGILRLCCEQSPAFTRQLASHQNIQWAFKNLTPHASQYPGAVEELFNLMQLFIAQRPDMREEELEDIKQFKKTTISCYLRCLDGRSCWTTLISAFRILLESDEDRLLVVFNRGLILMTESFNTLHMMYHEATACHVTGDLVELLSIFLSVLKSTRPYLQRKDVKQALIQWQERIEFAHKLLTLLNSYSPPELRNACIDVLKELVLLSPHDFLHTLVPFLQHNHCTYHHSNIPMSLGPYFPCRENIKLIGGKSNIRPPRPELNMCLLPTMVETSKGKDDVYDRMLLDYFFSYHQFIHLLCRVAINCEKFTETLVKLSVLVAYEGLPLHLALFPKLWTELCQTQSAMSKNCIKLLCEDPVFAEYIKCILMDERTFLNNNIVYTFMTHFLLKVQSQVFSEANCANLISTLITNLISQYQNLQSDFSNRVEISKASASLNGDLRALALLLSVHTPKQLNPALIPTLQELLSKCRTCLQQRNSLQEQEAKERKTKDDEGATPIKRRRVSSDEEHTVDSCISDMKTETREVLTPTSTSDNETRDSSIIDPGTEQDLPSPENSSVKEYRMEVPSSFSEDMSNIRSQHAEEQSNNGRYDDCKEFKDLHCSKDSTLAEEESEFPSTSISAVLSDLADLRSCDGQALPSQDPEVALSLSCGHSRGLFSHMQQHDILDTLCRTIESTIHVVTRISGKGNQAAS

COCC[C@@H](NC(=O)CCl)c1ccccc1
inactive: [1] -0.0495 | [2] -0.11 | [3] 0.0786 | [4] -0.0498 | [5] 0.0432
